# Source: PubChem BioAssay (Broad Institute)
# BJeLR viability: BJeLR cell viability reduction; 0.64% of 30,000 active; viability loss activity score, % (test concentration not listed); BJeLR fibroblasts viability, CellTiterGlo ATP luminescence, 48 h; HRASV12, hTERT and SV40 LT/ST transformed; in the data active = viability loss activity score above about 50%; inconclusive = no clear call, values can overlap the other calls; inactive = below about 35%;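 note: higher score means fewer live cells and less ATP luminescence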
# Hedgehog inh: Sonic Hedgehog pathway inhibition | Shh-LIGHT2 Gli-luciferase reporter, 30 h | inhibition, % (concentration not given with the values) | 2.1% of 22,000 active;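 active = mean inhibition across valid replicates above about 65%, limit read from the data; inconclusive = mean under the limit, yet half or more replicates past it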;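 note: pathway switched on by Shh-conditioned medium diluted 1 in 25 in low serum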
# MITF inhib: MITF inhibition. 0.28% of 37,000 active. AID 2240. TRPM1 promoter luciferase, luminescence, 24 h. inhibition, % (concentration not given with the values); in the data active = inhibition above about 85%; inconclusive = no clear call, values can overlap the other calls; inactive = below about 68%;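 note: human melanocyte line stably carrying TRPM1 promoter luciferase reporter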
# * hit, by the source's call; ? = inconclusive; . = not tested or not shown; ! = repeats disagree. The sample as a whole holds a higher share of hits than the screen did.
SMILES,BJeLR viability,Hedgehog inh,MITF inhib
NC(=Nc1ccccc1)NC(=O)c1nc(Cl)c(N)nc1N,3.1,12.5,-84.2
CN(C)c1ncnc2c1ncn2C1OC(CO)C(N)C1O (configuration not stated),19.6,.,.
COc1ccc(NC(=O)Nc2ccc3c(c2)C(=O)N([C@@H](C)CO)C[C@@H](C)[C@H](CN(C)Cc2ccc(Oc4ccccc4)cc2)O3)cc1,0.8,-14.0,2.4
CSc1nn(-c2ccccc2)cc1C(=O)Nc1cccc(C(F)(F)F)c1,3.1,.,.
O=C(NCCN1CCOCC1)c1ccc(-c2ccccc2)cc1,1.5,.,.
Cc1nc(NCCc2ccccc2)c2c3c(sc2n1)CCCC3,0.3,.,.
O=C(CN1C(=O)/C(=C/c2ccccc2)SC1=S)NC1CCCC1,-1.5,.,.
C[C@H](CO)N1C[C@H](C)[C@H](CN(C)S(=O)(=O)c2ccc(Cl)cc2)Oc2c(NC(=O)Nc3ccc4c(c3)OCO4)cccc2C1=O,-2.2,109.7*,-12.8
O=S(=O)(Cc1cccc(C(F)(F)F)c1)Cc1nc(-c2ccc(C(F)(F)F)cc2)cs1,-2.7,.,.
Cc1ccc(S(=O)(=O)N(C)C[C@@H]2Oc3ccc(NC(=O)Nc4ccc(C(F)(F)F)cc4)cc3C(=O)N([C@H](C)CO)C[C@@H]2C)cc1,2.0,16.5,65.2
O=C(CCCCCN1C(=O)c2cccc3cccc(c23)C1=O)NO,113.9*,90.6*,71.2
Cc1nc2cc(-c3cccc(F)c3)nn2c(C)c1CCC(=O)Nc1ccc2c(c1)OCCO2,-15.6,.,.
C[C@@H]1CCCCO[C@H](CN(C)Cc2ccc3c(c2)OCO3)[C@@H](C)CN([C@H](C)CO)C(=O)c2cc(NC(=O)Nc3ccc4c(c3)OCO4)ccc2O1,.,.,-4.4
COc1ccc(OC)c(NC(=O)c2ccc(CSc3ncnc4nc[nH]c34)cc2)c1,5.6,68.4*,33.1
CC1(C)Cc2c(ccc3ccccc23)C(=NCCC(=O)O)N1,-4.9,.,.
COc1cc(C2Nc3ccccc3S2)cc(OC)c1OC (configuration not stated),-2.9,39.0,1.4
C[C@H]1CN([C@@H](C)CO)C(=O)c2cc(NC(=O)Nc3ccc(C(F)(F)F)cc3)ccc2O[C@@H]1CN(C)C(=O)Nc1ccc(F)cc1,-1.5,-8.8,8.5
O=C(O)C(c1ccccc1)N1C(=O)/C(=C/c2ccncc2)SC1=S (configuration not stated),-3.3,.,.
OC(CN1CCNCC1)Cn1c2ccc(Br)cc2c2cc(Br)ccc21 (configuration not stated),8.4,78.1*!,-13.2
CC(C)(C)c1ccc(NC(=O)/C=C/c2ccc(-c3cccs3)s2)cc1,10.3,.,.
COc1ccc2c(c1)C(=O)/C(=C/c1ccc(N(C)C)cc1)CC2,13.3,.,.
CC(C)(C)C(=O)NCc1cn2ccsc2n1,8.9,.,.
OC(Cc1cccnc1)(c1ccccc1)c1ccccc1,3.6,70.6*,26.9
CCc1c(C)c(C#N)c2nc3ccccc3n2c1N1CCN(CCO)CC1,-1.0,.,.
COc1cccc2c1C(=O)c1c(O)c3c(c(O)c1C2=O)C[C@@](O)(C(=O)CO)C[C@@H]3O[C@H]1C[C@H](N)[C@H](O)[C@H](C)O1,108.7*,90.4*,70.9
SMILES,BJeLR viability,Hedgehog inh,MITF inhib
CCOc1ccc(N=CC2=C(O)CNC2=O)cc1,-2.5,.,.
Cc1c2cnn(CC(=O)NC(C)c3ccc4c(c3)OCCO4)c(=O)c2c(C)n1Cc1ccc(F)cc1 (configuration not stated),1.2,.,.
COc1ccc(CC(N)C(=O)N[C@H]2[C@@H](O)[C@H](n3cnc4c(N(C)C)ncnc43)O[C@@H]2CO)cc1 (some centres not stated),19.0,97.1*,92.1*
c1ccc2c(c1)NC(c1ccc3c(c1)OCO3)S2 (configuration not stated),72.0*,.,.
N#C/C(=C\c1ccc(O)c(O)c1)C(=O)NCCCc1ccccc1,-7.1,86.1*,2.5
CCOC(=O)c1oc2ccccc2c1NC(=O)c1ccc(S(=O)(=O)N(C)C)cc1,3.6,.,.
C[C@@H]1CN([C@H](C)CO)C(=O)c2cc(NC(=O)Nc3ccc4c(c3)OCO4)ccc2O[C@H]1CN(C)Cc1ccc(Oc2ccccc2)cc1,2.8,.,-2.3
O=C1C(Nc2ccccc2)=CC(=O)c2ncccc21,69.1*,94.0*,97.1*
COC(=O)C1=C(C)N(c2ccc(C)cc2)/C(=C/c2ccc(OC)cc2)C1=O,-9.2,.,.
CCOc1cccc2c1OC1(C)C(C(=O)Nc3ccc(OC)cc3)C2NC(=S)N1CCOC (configuration not stated),1.4,.,.
CCc1ccc2nc(Nc3nc4ccccc4c(=O)[nH]3)nc(C)c2c1,87.2*,.,.
C=C[C@](C)(CC/C=C(\C)CC[C@H](O)C(C)(C)O)O[C@@H]1O[C@H](CO)[C@@H](O)[C@H](O)[C@H]1O,-7.1,-14.1,-11.0
O=C(Nc1ccc(Br)cc1)C1CC(=O)N(c2ccccc2)C(=Nc2ccccc2)S1 (configuration not stated),7.4,.,.
COc1ccc(OC)c(NC(=O)COc2ccc(C(=O)Nc3ccc(Cl)cc3)cc2)c1,.,.,4.2
COc1ccccc1N1CCN(CCCCNC(=O)c2ccc(-c3ccc(C(C)=O)cc3)cc2)CC1,10.9,92.1*,4.3
Nc1nc(Cl)nc2c1ncn2C1C[C@@H](O)C(CO)O1 (some centres not stated),-16.5,71.8*,49.3
Nc1ncnc2c1ncn2C1CCC(CO)O1 (configuration not stated),3.8,-61.7,0.9
CC(C)c1c(O)ccc2c1CCC1C(C)(C)CCC[C@]21C (some centres not stated),5.3,?,106.3*
OC(CN1CCN(c2cccc(Cl)c2)CC1)Cn1c2ccccc2c2ccccc21 (configuration not stated),-9.7,.,.
CN1CCN(CCCN2c3ccccc3Sc3ccc(Cl)cc32)CC1,1.5,75.2*!,4.1
C=CCNC(=O)Nc1ccc(Cl)cc1,1.3,.,.
CCOC(=O)c1cnc(SCC(=O)Nc2ccc(Cl)cc2Cl)nc1N,.,.,17.4
C[C@@H]1CN([C@H](C)CO)C(=O)Cc2cc(NC(=O)Cc3cn(C)c4ccccc34)ccc2O[C@H]1CN(C)C(=O)Nc1ccc(C(F)(F)F)cc1,.,83.4*,21.9
COc1cccc2c1C(=O)c1ccc3c(c1C2=O)C(=O)CC(C)(O)C3 (configuration not stated),0.0,-59.1,-13.6
COc1ccccc1NC(=O)c1cnc(Nc2nc3ccccc3o2)nc1C,.,.,-80.8
SMILES,BJeLR viability,Hedgehog inh,MITF inhib
COc1ccccc1N1CCN(C(c2cccs2)C(C)NS(=O)(=O)c2ccc(F)cc2)CC1 (configuration not stated),-11.5,.,.
Cc1c(Cc2ccccc2)c(Cl)n2c(nc3ccccc32)c1C#N,63.9*,.,.
Cc1ccc(OCC(=O)Nc2cccc(C(=O)O)c2)c(Br)c1,.,.,86.6*
CSc1nc2sc3c(c2c(=O)n1-c1cccc(Br)c1)CC(C)(C)OC3,-5.0,.,.
NC(N)=Nc1nc2ccccc2c(=O)[nH]1,-0.3,.,.
CCN1C(=O)c2ccccc2Sc2ccc(C(=O)NCCc3ccccc3)cc21,34.4,.,.
CC(C)(C)OC(=O)Nc1ncnc2c1ncn2C1OC(CO)C2OC(C)(C)OC21 (configuration not stated),-2.1,.,.
COc1ccc(NC(=O)c2cc3c(s2)-c2ccccc2SC3)cc1,8.6,.,.
